In PubChem BioAssay (NCI):
The panel holds about 79,000 compounds, 15% with a hit somewhere; the sample as a whole holds those more often. Active and inactive are the calls of the source. Rule as the data show it: active = growth inhibition above about 70%; inactive = the rest.

Assays:
[1] = NCI Yeast Anticancer Drug Screen. Data for the rad52 strain (AID 147);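 also: 0% = growth of vehicle-treated control cultures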; conditions: S. cerevisiae rad52 mutant growth inhibition, stronger effect = higher value
Method in brief: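 Genetically altered yeast (DNA damage repair defect) treated with compound; inhibition calculated relative to vehicle.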

[2] = NCI Yeast Anticancer Drug Screen. Data for the wt1 strain (AID 149);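 also: 0% = growth of vehicle-treated wt1 cultures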; conditions: S. cerevisiae wt1 strain (SPY 50644) growth inhibition, stronger effect = higher value
Method in brief: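 Measured: growth of wt1 yeast under compound versus vehicle treatment, reported as inhibition.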

[3] = NCI Yeast Anticancer Drug Screen. Data for the rad50EPP+ strain (AID 151);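 also: 0% = growth of vehicle-treated control cultures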; conditions: S. cerevisiae rad50 mutant strain, stronger effect = higher value
Method in brief: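 Strain rad50EPP+; compound exposure; % growth inhibition vs vehicle.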

[4] = NCI Yeast Anticancer Drug Screen. Data for the mgt1 strain (AID 153); conditions: S. cerevisiae mgt1 mutant growth inhibition, stronger effect = higher value
Method in brief: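 Read-out: yeast growth inhibition vs vehicle control. Strain mgt1, drawn from a panel altered in DNA damage repair or cell cycle control.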

[5] = NCI Yeast Anticancer Drug Screen. Data for the rad50 strain (AID 155);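 also: 0% = growth of vehicle-only cultures of the same strain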; conditions: S. cerevisiae rad50 strain growth inhibition, stronger effect = higher value
Method in brief: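 Growth of the mutant yeast was measured after compound exposure and referenced to vehicle-treated cultures.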

[6] = NCI Yeast Anticancer Drug Screen. Data for the mec2-1 strain (AID 157); conditions: S. cerevisiae mec2-1 strain, stronger effect = higher value
Method in brief: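 Cells of the genetically defined mec2-1 yeast strain are incubated with test compound. Inhibition of growth is calculated against vehicle-treated controls.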

[7] = NCI Yeast Anticancer Drug Screen. Data for the rad14 strain (AID 159);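 also: 0% = growth of vehicle-treated control cultures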; conditions: S. cerevisiae rad14 strain growth inhibition, stronger effect = higher value
Method in brief: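 Here, inhibition of yeast growth was measured after compound exposure, using a strain with a genetic defect in DNA damage repair and vehicle-treated cultures as the reference.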

[8] = NCI Yeast Anticancer Drug Screen. Data for the sgs1 mgt1 strain (AID 161);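 also: 0% = growth of cultures given vehicle only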; conditions: S. cerevisiae sgs1 mgt1 strain, stronger effect = higher value
Method in brief: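 Genetically altered yeast, compound exposure, growth inhibition relative to vehicle.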

[9] = NCI Yeast Anticancer Drug Screen. Data for the CLN2oe strain (AID 163);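 also: 0% = growth of vehicle-only control cultures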; conditions: S. cerevisiae CLN2oe strain, stronger effect = higher value
Method in brief: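 Strain altered in cell-cycle control, incubated with compound; growth compared to solvent-treated controls.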

[10] = NCI Yeast Anticancer Drug Screen. Data for the cln2 rad14 strain (AID 165);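 also: 0% = growth equal to vehicle treated cultures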; conditions: S. cerevisiae cln2 rad14 strain, stronger effect = higher value
Method in brief: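 The screen exposed genetically defined yeast (cln2 rad14) to test compounds and scored growth inhibition relative to vehicle-treated controls.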

[11] = NCI Yeast Anticancer Drug Screen. Data for the bub3 strain (AID 167); conditions: S. cerevisiae bub3 mutant strain, stronger effect = higher value
Method in brief: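 Whole-cell yeast assay. The mutant strain was incubated with compounds, and growth inhibition was determined by comparison with vehicle-treated cells.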

[12] = NCI Yeast Anticancer Drug Screen. Data for the wt2 strain (AID 169);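 also: 0% = growth of vehicle-treated yeast cultures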; conditions: S. cerevisiae wt2 strain growth inhibition, stronger effect = higher value
Method in brief: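 Steps: yeast strain treated with compound; growth recorded; inhibition calculated relative to cultures given vehicle alone.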

[13] = NCI Yeast Anticancer Drug Screen. Data for the mlh1 strain (AID 171);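 also: 0% = growth of vehicle-treated control cultures of the same strain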; conditions: S. cerevisiae mlh1 strain growth inhibition, stronger effect = higher value
Method in brief: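 Yeast screen: mutant strain plus compound, growth scored against vehicle control wells.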

[14] = NCI Yeast Anticancer Drug Screen. Data for the sgs1 strain (AID 173);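 also: 0% = growth of vehicle-only control cultures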; conditions: S. cerevisiae sgs1 mutant, stronger effect = higher value
Method in brief: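 Inhibition of yeast growth served as the measure. The mutant strain was treated with each compound, and growth was normalised to cultures receiving vehicle alone.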

[15] = NCI Yeast Anticancer Drug Screen. Data for the mlh1 rad18 strain (AID 175); conditions: S. cerevisiae mlh1 rad18 strain growth inhibition, stronger effect = higher value
Method in brief: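 Compound-treated yeast growth, normalised to vehicle controls. Strain bears defined DNA repair mutations.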

[16] = NCI Yeast Anticancer Drug Screen. Data for the rad18 strain (AID 177); conditions: S. cerevisiae rad18 mutant growth inhibition, stronger effect = higher value
Method in brief: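 Inhibition values reflect reduced yeast growth compared with vehicle-treated controls, using a strain engineered with a DNA damage repair defect.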

[17] = at 5.0 µM (retest, dose inferred, filed as 0.5)
[18] = at 50.0 µM (retest, dose inferred, filed as 5.0)

Measured: growth inhibition

COC(=O)c1ccc([N+](=O)[O-])c(O)c1
active: [1]; at 100.0 µM 98% | [2]; at 100.0 µM 98% | [3]; at 33.0 µM 76% | [3]; at 100.0 µM 99% | [4]; at 100.0 µM 98% | [5]; at 50.0 µM 77.5% | [5]; at 100.0 µM 97% | [6]; [18] 75% | [6]; at 50.0 µM 85% | [6]; at 100.0 µM 99% | [7]; at 100.0 µM 98% | [8]; at 50.0 µM 89.7% | [9]; at 100.0 µM 98% | [11]; at 50.0 µM 78.9% | [11]; at 100.0 µM 99% | [12]; at 100.0 µM 99% | [13]; at 100.0 µM 99% | [14]; at 33.0 µM 81% | [14]; at 100.0 µM 98% | [15]; [18] 88% | [15]; at 50.0 µM 72.9% | [16]; at 100.0 µM 98%
inactive: [1]; at 1.2 µM -5% | [1]; at 3.7 µM -3% | [1]; at 11.0 µM 17% | [1]; at 33.0 µM 49% | [2]; at 1.2 µM -12% | [2]; at 3.7 µM -10% | [2]; at 11.0 µM 3% | [2]; at 33.0 µM 28% | [3]; at 1.2 µM -3% | [3]; at 3.7 µM -25% | [3]; at 11.0 µM 3% | [4]; at 1.2 µM -15% | [4]; at 3.7 µM -13% | [4]; at 11.0 µM -4% | [4]; at 33.0 µM 44% | [5]; at 1.2 µM -5% | [5]; at 3.7 µM -28% | [5]; [17] 2% | [5]; at 11.0 µM -17% | [5]; at 33.0 µM 37% | [5]; [18] 65% | [6]; at 1.2 µM -26% | [6]; at 3.7 µM -23% | [6]; [17] -7% | [6]; at 11.0 µM -4% | [6]; at 33.0 µM 35% | [7]; at 1.2 µM -16% | [7]; at 3.7 µM -13% | [7]; at 11.0 µM -7% | [7]; at 33.0 µM 27% | [8]; [17] 5% | [8]; [18] 4% | [9]; at 1.2 µM -6% | [9]; at 3.7 µM 1% | [9]; at 11.0 µM 1% | [9]; at 33.0 µM 35% | [10]; [17] -2% | [10]; [18] 65% | [10]; at 50.0 µM 58.3% | [11]; at 1.2 µM -22% | [11]; at 3.7 µM -31% | [11]; [17] -7% | [11]; at 11.0 µM -20% | [11]; at 33.0 µM 6% | [11]; [18] 56% | [12]; at 1.2 µM 3% | [12]; at 3.7 µM 7% | [12]; at 11.0 µM 4% | [12]; at 33.0 µM 63% | [13]; at 1.2 µM -4% | [13]; at 3.7 µM -1% | [13]; at 11.0 µM 7% | [13]; at 33.0 µM 67% | [14]; at 1.2 µM 22% | [14]; at 3.7 µM 32% | [14]; at 11.0 µM 21% | [15]; [17] -28% | [16]; at 1.2 µM -9% | [16]; at 3.7 µM -2% | [16]; at 11.0 µM 8% | [16]; at 33.0 µM 52%

CCN(CC)C(=S)N/N=C(/C)c1cccc(/C(C)=N\NC(=S)N(CC)CC)n1
inactive: [1]; at 1.2 µM -24% | [1]; at 3.7 µM -15% | [1]; at 11.0 µM 7% | [1]; at 33.0 µM 43% | [2]; at 1.2 µM -4% | [2]; at 3.7 µM -12% | [2]; at 11.0 µM 11% | [2]; at 33.0 µM 60% | [3]; at 1.2 µM 16% | [3]; at 3.7 µM 6% | [3]; at 11.0 µM 31% | [3]; at 33.0 µM 48% | [4]; at 1.2 µM 0% | [4]; at 3.7 µM -14% | [4]; at 11.0 µM 0% | [4]; at 33.0 µM 61% | [5]; at 1.2 µM -17% | [5]; at 3.7 µM -25% | [5]; [17] -14% | [5]; at 11.0 µM -12% | [5]; at 33.0 µM 50% | [5]; at 50.0 µM 55.5% | [6]; at 1.2 µM -43% | [6]; at 3.7 µM -3% | [6]; [17] 12% | [6]; at 11.0 µM -8% | [6]; at 33.0 µM 52% | [6]; at 50.0 µM 69.1% | [7]; at 1.2 µM -6% | [7]; at 3.7 µM 10% | [7]; at 11.0 µM 2% | [7]; at 33.0 µM 46% | [8]; [17] -5% | [8]; at 50.0 µM 66.7% | [9]; at 1.2 µM 17% | [9]; at 3.7 µM 16% | [9]; at 11.0 µM 31% | [9]; at 33.0 µM 48% | [10]; [17] 21% | [10]; at 50.0 µM 34.5% | [11]; at 1.2 µM 7% | [11]; at 3.7 µM 13% | [11]; [17] 39% | [11]; at 11.0 µM 16% | [11]; at 33.0 µM 56% | [11]; at 50.0 µM 65.2% | [12]; at 1.2 µM 12% | [12]; at 3.7 µM 4% | [12]; at 11.0 µM 10% | [12]; at 33.0 µM 64% | [13]; at 1.2 µM -12% | [13]; at 3.7 µM -7% | [13]; at 11.0 µM 9% | [13]; at 33.0 µM 52% | [14]; at 1.2 µM -14% | [14]; at 3.7 µM -3% | [14]; at 11.0 µM 7% | [14]; at 33.0 µM 39% | [15]; [17] 39% | [16]; at 1.2 µM -1% | [16]; at 3.7 µM 9% | [16]; at 11.0 µM 23% | [16]; at 33.0 µM 59%
active: [1]; at 100.0 µM 90% | [2]; at 100.0 µM 87% | [3]; at 100.0 µM 79% | [4]; at 100.0 µM 91% | [5]; [18] 96% | [5]; at 100.0 µM 86% | [6]; [18] 95% | [6]; at 100.0 µM 86% | [7]; at 100.0 µM 92% | [8]; [18] 91% | [9]; at 100.0 µM 91% | [10]; [18] 91% | [11]; [18] 90% | [11]; at 100.0 µM 84% | [12]; at 100.0 µM 89% | [13]; at 100.0 µM 85% | [14]; at 100.0 µM 88% | [15]; [18] 92% | [15]; at 50.0 µM 70.7% | [16]; at 100.0 µM 91%
